Experimental data reported in PubChem BioAssay.
Calls of active or inactive are those of the source.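 The calls were made as follows, unless noted: active = visually confirmed hit in the image check and inhibition above 20%; inconclusive = visually confirmed hit but inhibition not above 20%; inactive = no visual hit in the image check.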

Experiments:
[1] = inhibitors of TNFa-induced NFkB p65 translocation, primary screen, imaging, HUVEC, MLSMR starter and 10KST1 sets (AID 438;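 active = inhibition above 20% together with a positive visual image hit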;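 also: compound added about 3h40 before a 20 min TNFalpha stimulation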;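 as to inhibition: signal is the nuclear over cytoplasmic p65 intensity ratio per well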); conditions: HUVEC TNFa-induced p65 nuclear translocation; cell count: measured here: nuclei count (cytotoxicity indicator), at 2.08 µM; inhibition: at 2 µM, stronger effect = higher value, 0% TNFa-plus-vehicle, 100% no-TNFa wells
[2] = endothelial E-selectin expression blockers – imaging, HUVEC, immunofluorescence, MLSMR starter and 10KST1 sets, primary screen (AID 487); conditions: HUVEC TNFalpha-induced E-selectin immunofluorescence imaging, at 2 µM; inhibition: stronger effect = higher value; nuclei count: measured here: cell number, toxicity;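 as to inhibition: signal is fraction of cell area covered by stained E-selectin grains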;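 as to nuclei count: 100% = median nuclei count of all wells on the same plate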
[3] = Primary imaging screen for DUSP6 inhibitors that restore phospho-Erk in transfected HeLa cells, chemical complementation (AID 609;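 active = compounds giving at least 50% inhibition in the cell-based MKP-3 phosphatase rescue imaging test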;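 as to inhibition: phospho-Erk level distribution per well compared with pooled transfected vehicle control wells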); conditions: HeLa MKP-3 transfected, phospho-Erk imaging KS statistic, at 10 µM, cells stimulated with TPA for 15 min
[4] = biological target: Dual specificity protein phosphatase 6 (Homo sapiens) (UniProt Q16828); assay: as above; conditions: HeLa MKP-3 transfected, phospho-Erk imaging KS statistic; at 10 µM; stronger effect = higher value; cells stimulated with TPA for 15 min
Sequence of Dual specificity protein phosphatase 6 (Homo sapiens) (Q16828 whole entry, looked up): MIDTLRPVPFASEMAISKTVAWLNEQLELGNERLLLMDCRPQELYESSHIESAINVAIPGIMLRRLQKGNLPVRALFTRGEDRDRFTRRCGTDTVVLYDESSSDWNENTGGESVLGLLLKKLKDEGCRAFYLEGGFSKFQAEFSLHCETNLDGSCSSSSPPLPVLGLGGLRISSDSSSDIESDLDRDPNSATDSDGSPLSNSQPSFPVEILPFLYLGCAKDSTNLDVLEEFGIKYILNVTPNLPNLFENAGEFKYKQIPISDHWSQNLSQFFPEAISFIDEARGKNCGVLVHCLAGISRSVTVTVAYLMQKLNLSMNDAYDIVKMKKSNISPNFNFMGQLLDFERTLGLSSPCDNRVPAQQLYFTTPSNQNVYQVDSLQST

[5] = biological target: Voltage-gated potassium channel subunit beta-2 (Rattus norvegicus) (UniProt P62483); assay: inhibitors of rat Kvbeta2 reductase activity – biochemical, NADPH fluorescence, primary screen (AID 622;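 active = fluorescence slope higher than the sample average by over 3 SD, cut at about -0.22 in these data, passing the limit was not always enough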;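 also: slope of raw intensity against log time taken from 70 to 1610 s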); conditions: recombinant KvBeta, 4-cyanobenzaldehyde reduction, at 10 µM, stronger effect = higher value
Sequence of Voltage-gated potassium channel subunit beta-2 (Rattus norvegicus) (P62483 whole entry, looked up): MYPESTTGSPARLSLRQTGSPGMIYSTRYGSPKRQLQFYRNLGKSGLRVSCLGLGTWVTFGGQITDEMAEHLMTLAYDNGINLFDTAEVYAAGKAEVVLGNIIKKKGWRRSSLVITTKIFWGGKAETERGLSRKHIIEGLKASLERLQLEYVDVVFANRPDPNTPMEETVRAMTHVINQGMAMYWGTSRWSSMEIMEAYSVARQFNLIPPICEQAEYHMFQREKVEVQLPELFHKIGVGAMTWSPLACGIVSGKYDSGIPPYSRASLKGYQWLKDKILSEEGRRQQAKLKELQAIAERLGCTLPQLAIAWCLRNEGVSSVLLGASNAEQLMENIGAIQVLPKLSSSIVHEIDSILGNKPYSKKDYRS

[6] = biological target: Voltage-gated potassium channel subunit beta-2 (Rattus norvegicus) (UniProt P62483); assay: enhancers of rat Kvbeta2 NADPH turnover – biochemical, NADPH fluorescence, primary screen (AID 623;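 active = NADPH fluorescence slope more negative than the mean of all samples by about 3 SD, 99.7% confidence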;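 also: fluorescence intensity change per second fitted from 20 to 320 s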); conditions: Recombinant KvBeta, NADPH fluorescence decrease slope, 10 min; at 10 µM; stronger effect = lower value
[7] = biological target: Muscarinic acetylcholine receptor M4 (Homo sapiens) (UniProt P08173); assay: M4-linked GIRK flux change, two-sided – cell-based, HEK293 M4/GIRK, thallium flux, BTC-AM, M4 allosteric agonist project, primary screen (AID 625;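 active = fluorescence slope after compound addition differing from the mean of all tested samples at 99.7% confidence, mostly higher but some lower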;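 also: thallium influx through GIRK channels coupled to M4 in HEK293 cells with BTC-AM dye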); conditions: at 10 µM, actives lie on both sides
Sequence of Muscarinic acetylcholine receptor M4 (Homo sapiens) (P08173 whole entry, looked up): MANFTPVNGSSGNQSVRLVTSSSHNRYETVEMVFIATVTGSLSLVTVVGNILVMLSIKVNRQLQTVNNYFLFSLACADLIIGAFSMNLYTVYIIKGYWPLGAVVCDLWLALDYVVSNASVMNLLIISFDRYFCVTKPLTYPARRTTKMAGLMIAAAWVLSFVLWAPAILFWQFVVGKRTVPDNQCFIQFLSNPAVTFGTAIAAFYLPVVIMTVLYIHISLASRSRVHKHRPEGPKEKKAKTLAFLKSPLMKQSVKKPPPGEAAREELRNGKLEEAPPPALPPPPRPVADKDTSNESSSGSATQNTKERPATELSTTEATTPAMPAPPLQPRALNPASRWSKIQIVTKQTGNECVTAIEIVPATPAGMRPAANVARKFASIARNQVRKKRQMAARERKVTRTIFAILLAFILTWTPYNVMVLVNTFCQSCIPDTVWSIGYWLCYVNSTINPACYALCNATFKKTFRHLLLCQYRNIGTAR

[8] = inhibitors of larval lipid processing in zebrafish, primary screen, whole organism, PED6 fluorescence, gall bladder and intestine (AID 686;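 active = a full or partial loss of lipid-probe fluorescence in the fish gall bladder, intestine or both, judged by eye; inactive = no fluorescence loss, or compound toxic to the fish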;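 also: larvae 5 to 7 days old with five fish per well; signal comes from phospholipase A2 cleavage of quenched PED6 carried via bile; overnight exposure to compound and PED6 before scoring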); conditions: Zebrafish larvae PED6 lipid processing, fluorescence scoring; screened at 20 µM (by protocol)
[9] = loss of swimming-algae plug formation – whole organism, Chlamydomonas reinhardtii, WT vs cilia-less mutant, absorbance, 96-well, primary screen (AID 463189;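 active = inhibition at or above 50% relative to wild type and mutant plate controls; inactive = inhibition below 50%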;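 also: 0% = wild type cc124 cells in DMSO and 100% = ciliumless bld1 mutant cells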); conditions: Chlamydomonas reinhardtii gravitaxis, OD600 absorbance, 2 days; at 10 µM; stronger effect = higher value
[10] = measured here: cell density z-score
[11] = measured here: nuclear c-Myc green intensity z-score
[12] = measured here: nuclear pErk red intensity z-score, stronger effect = higher value

Row | Compound | cell count [1] | inhibition [1] | inhibition [2] | nuclei count [2] [%] | z-score [3, 10] | z-score [3, 11] | z-score [3, 12] | inhibition [4] | fluorescence slope [5] | NADPH fluorescence slope [6] | fluorescence slope [7] | outcome [8] | inhibition [9]
1 | CCOC(=O)c1[nH]c2ccccc2c1NC(=O)CN(C)C | 656 | 2.2% (inactive) | -136% (inactive) | 180 | 0.955 | 0.5 | -0.213 | 7.93% (inactive) | -0.476 (inactive) | -4.7e-05 (inactive) | 0.00584 (inactive) | inactive | -6.18% (inactive)
2 | COc1ccc(CCNc2oc(COc3ccccc3)nc2C#N)cc1 | 481 | -2.4% (inactive) | -411% (inactive) | 140 | 0.781 | 0.424 | 0.61 | -3.95% (inactive) | -0.409 (inactive) | -5.2e-05 (inactive) | 0.00409 (inactive) | inactive | -2.43% (inactive)
3 | C=C(C)Cn1c(-c2ccc(OC)cc2)nc2ccccc21 | 377 | 0.8% (inactive) | -113% (inactive) | 157 | -0.296 | -0.903 | 0.627 | -6.86% (inactive) | -0.461 (inactive) | -0.000111 (inactive) | 0.00384 (inactive) | inactive; toxic | 25.6% (inactive)
4 | COCCNC(=O)C(C#N)c1nc2ccccc2nc1N1CCN(Cc2ccc3c(c2)OCO3)CC1 (centres undefined) | 737 | -8.1% (inactive) | 11.8% (inactive) | 172 | -1.49 | 1.08 | 1.16 | -2.09% (inactive) | -0.474 (inactive) | -0.000128 (inactive) | 0.00436 (inactive) | inactive | 4.28% (inactive)
5 | CCOC(=O)NC(Nc1sc2c(c1C(=O)OC)CCN(C)C2)(C(F)(F)F)C(F)(F)F | 614 | 3.1% (inactive) | -20.8% (inactive) | 89.6 | 0.751 | -0.407 | -0.601 | 16.5% (inactive) | -0.501 (inactive) | -3.3e-05 (inactive) | 0.00619 (inactive) | inactive | 36.6% (inactive)
6 | CCOC(=O)CSc1nc(N2CCOCC2)c2c(c1C#N)CC(C)(C)N(C)C2 | 531 | -4.6% (inactive) | -19.7% (inactive) | 102 | -0.379 | 0.944 | -0.77 | 1.42% (inactive) | -0.505 (inactive) | 4.1e-05 (inactive) | 0.00477 (inactive) | inactive | 33.8% (inactive)
7 | CCC(=O)N(Cc1cccs1)C1CCOC(C)(C)C1 (centres undefined) | 541 | 6.5% (inactive) | 6.3% (inactive) | 166 | 0.577 | -0.186 | 0.0071 | 1.9e-07% (inactive) | -0.389 (inactive) | -3e-05 (inactive) | 0.00514 (inactive) | inactive | 11.9% (inactive)
8 | CCN(CC)c1nc(N2CCOCC2)c(C#N)c2c1CN(C)CC2 | 580 | -9.1% (inactive) | -116% (inactive) | 152 | 1.03 | -1.51 | 0.0125 | 7.21% (inactive) | -0.43 (inactive) | -0.000217 (inactive) | 0.00408 (inactive) | inactive | 43.3% (inactive)
9 | COc1ccc(CC(=O)OCN2C(=O)c3ccccc3C2=O)cc1 | 518 | -10.2% (inactive) | -70.2% (inactive) | 138 | 0.489 | -1.2 | -0.603 | 11.9% (inactive) | -0.359 (inactive) | -1.7e-05 (inactive) | 0.00563 (inactive) | inactive | 20.5% (inactive)
10 | Cc1nn(CC(=O)NCCN2CCOCC2)c(=O)c2ccccc12 | 472 | 4.4% (inactive) | -0.8% (inactive) | 116 | -1.02 | -0.0587 | 0.79 | 5.95% (inactive) | -0.469 (inactive) | -3.4e-05 (inactive) | 0.00615 (inactive) | inactive | 27.9% (inactive)
11 | CC1(C)Cc2nc(NCCN3CCOCC3)c(C#N)cc2CO1 | 586 | -8.3% (inactive) | -133% (inactive) | 149 | 0.143 | 0.853 | 0.307 | -0.233% (inactive) | -0.486 (inactive) | -8.5e-05 (inactive) | 0.00414 (inactive) | inactive | -7.98% (inactive)
12 | CC(C)NCc1c(O)c(Br)cc2oc3c(c12)CCCC3 | 533 | 9.9% (inactive) | -3.5% (inactive) | 99.8 | 0.0675 | -0.158 | -0.115 | -7.67% (inactive) | -0.517 (inactive) | -1.1e-05 (inactive) | 0.00361 (inactive) | inactive | 53.2% (active)
13 | O=C1OC(N2CCN(C/C=C/c3ccccc3)CC2)c2ccccc21 (centres undefined) | 390 | -1.2% (inactive) | -65.2% (inactive) | 168 | 0.231 | -0.597 | 0.38 | 14% (inactive) | -0.458 (inactive) | -0.000109 (inactive) | 0.00426 (inactive) | inactive | 28.9% (inactive)
